ALR H2O2 inh – inhibitors of human ALR sulfhydryl oxidase, primary screen, biochemical, H2O2 detection, HRP-luminol luminescence, single point; purified ALR, DTT oxidation; FAD-linked sulfhydryl oxidase ALR (Homo sapiens), P55789; AID 485317, 2010; 290,000 tested, 3.8% active; inhibition, % (no concentration beside the values);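 active = mean replicate inhibition above about 79%, with every replicate also reaching it, limit read from the data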
CR mimetic SO – reduction of superoxide in aged yeast, primary screen, HTS | AID 2690, 2010 | superoxide response (% of plate mean), % at 10 µM | S. cerevisiae aged cells, superoxide DHE fluorescence; active compounds read low | 330,000 tested, 0.18% active;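 active = superoxide response under a set limit, about three screen SD below normal, cut at about 65% in these data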;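 note: yeast aged for seven days with compound at 30 °C before DHE staining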
A3G deaminase – APOBEC3G DNA deaminase inhibitors, primary screen, biochemical, fluorescence, single-stranded DNA substrate, uHTS; DNA dC->dU-editing enzyme APOBEC-3G (Homo sapiens), Q9HC16; recombinant A3G, ssDNA deamination FAM/TAMRA fluorescence; inhibition, % at 20 µM; 330,000 tested, 0.28% active; AID 493012, 2011;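 active = inhibition of at least 40% at 20 µM, with no more than 30% in the related APOBEC3A deaminase screen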
Target sequence (Q9HC16 whole entry, looked up): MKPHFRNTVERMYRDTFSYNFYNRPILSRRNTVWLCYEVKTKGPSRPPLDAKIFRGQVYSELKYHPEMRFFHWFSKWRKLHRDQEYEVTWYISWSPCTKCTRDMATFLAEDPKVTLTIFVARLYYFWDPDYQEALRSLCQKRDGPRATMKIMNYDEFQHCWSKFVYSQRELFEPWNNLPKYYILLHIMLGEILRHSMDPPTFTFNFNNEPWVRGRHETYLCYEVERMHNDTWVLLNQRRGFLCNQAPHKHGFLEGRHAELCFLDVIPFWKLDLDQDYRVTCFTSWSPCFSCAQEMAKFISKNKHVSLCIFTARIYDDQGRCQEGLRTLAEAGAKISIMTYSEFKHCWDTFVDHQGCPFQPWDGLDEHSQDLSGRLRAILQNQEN
M18AAP inhibitor – PfM18AAP inhibitors, malaria aminopeptidase, primary screen, biochemical, QFRET, recombinant enzyme | M18 aspartyl aminopeptidase (Plasmodium falciparum 3D7) | H-Glu-NHMec fluorogenic cleavage | inhibition, % at 7.35 µM | 290,000 tested, 1.2% active;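 active = inhibition above the campaign mean inhibition over all tested compounds plus 3 SD, cut at about 28% in these data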
CendR NRP1 mod – modulators of CendR peptide binding to NRP-1, primary screen, biochemical, fluorescence polarization, uHTS. AID 602438, 2012. Neuropilin-1 (Homo sapiens), O14786. FAM-RPARPAR peptide binding to NRP-1. inhibition, % at 25 µM. 360,000 tested, 0.85% active;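 active = inhibition or corrected inhibition above about 18%, plus a signal ratio from 0.5 to 1.5, limit read from the data, passing the limit was not always enough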
A3A deaminase – APOBEC3A ssDNA deaminase inhibitors, primary screen, selectivity assay for APOBEC3G inhibitor project, biochemical, FAM/TAMRA oligo cleavage fluorescence | DNA dC->dU-editing enzyme APOBEC-3A (Homo sapiens), P31941 | recombinant A3A, FAM/TAMRA ssDNA deamination fluorescence | inhibition, % at 20 µM | 330,000 tested, 0.41% active | AID 493011, 2011;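 active = at least 40% inhibition at 20 µM here, with at most 30% in a related deaminase screen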
Target sequence (P31941 whole entry, looked up): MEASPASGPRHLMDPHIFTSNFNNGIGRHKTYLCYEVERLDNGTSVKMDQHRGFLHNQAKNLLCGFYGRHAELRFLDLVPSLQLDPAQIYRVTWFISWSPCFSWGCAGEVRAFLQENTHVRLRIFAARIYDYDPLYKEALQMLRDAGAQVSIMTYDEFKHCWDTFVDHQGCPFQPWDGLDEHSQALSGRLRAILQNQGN
A number is an active result. Rows were chosen to be rich in hits. Some 5.2% of all compounds tested hit in one or more screens of this group.

Cc1ccccc1CN1[C@@H](Cc2ccccc2)COCCS1(=O)=O was read as ALR H2O2 inh inactive, A3G deaminase inactive, CendR NRP1 mod 25.6 and A3A deaminase inactive.
NC(=O)CSc1ccc(Br)cc1 was read as CR mimetic SO inactive, A3G deaminase inactive, M18AAP inhibitor inactive, CendR NRP1 mod inactive and A3A deaminase inactive.
For CCn1c(=NC(=O)CSC(C)=O)sc2cc(F)ccc21 the results were ALR H2O2 inh 98, CR mimetic SO inactive, A3G deaminase inactive, M18AAP inhibitor inactive, CendR NRP1 mod inactive and A3A deaminase inactive.
Screening O=C(CN1CCOc2ccccc21)NC1CCN(Cc2ccccc2)CC1 returned ALR H2O2 inh 87, CR mimetic SO inactive, A3G deaminase inactive, M18AAP inhibitor inactive, CendR NRP1 mod inactive and A3A deaminase inactive.
`Cc1ccc(S(=O)(=O)N2CCC(C(N)=O)CC2)cc1[N+](=O)[O-]` gave CR mimetic SO inactive, A3G deaminase inactive, M18AAP inhibitor inactive, CendR NRP1 mod 27 and A3A deaminase inactive.
`COc1ccc2cc3[n+](cc2c1O)CCc1cc2c(cc1-3)OCO2` gave CendR NRP1 mod 31.
Screening O=C(Nc1nnc(-c2ccco2)o1)c1ccc(Cl)s1 returned ALR H2O2 inh 96.4, CR mimetic SO inactive, A3G deaminase inactive, M18AAP inhibitor inactive, CendR NRP1 mod inactive and A3A deaminase inactive.
Cc1cc2c(cc1C)-c1nnnn1C(N1CCCCC1)C(=O)N2 (stereo not drawn) was read as CendR NRP1 mod 21.
Clc1ccc(C[n+]2csc3ccccc32)cc1 was read as ALR H2O2 inh inactive, CR mimetic SO inactive, M18AAP inhibitor 37.6 and CendR NRP1 mod inactive.
For O=[N+]([O-])c1c(Nc2ccc(O)cc2)cc(Cl)c2nonc12 the results were ALR H2O2 inh inactive, CR mimetic SO inactive, A3G deaminase inactive, M18AAP inhibitor inactive, CendR NRP1 mod 26 and A3A deaminase inactive.
CCn1c(=O)cc(SCC(=O)NCCCN2CCN(c3ccc(F)cc3)CC2)c2ccccc21 was read as ALR H2O2 inh 96, CR mimetic SO inactive, A3G deaminase inactive, M18AAP inhibitor inactive, CendR NRP1 mod inactive and A3A deaminase inactive.
For COc1cc(CN2C[C@@H](CO)O[C@@H](n3cnc4c(N5CCN(c6ccccc6)CC5)ncnc43)C2)cc(OC)c1OC the results were CendR NRP1 mod 36.6.
`COc1ccc(/C=C/C(=O)OCc2nc3ccccc3c(=O)[nH]2)c(OC)c1` gave ALR H2O2 inh inactive, CR mimetic SO inactive, A3G deaminase inactive, M18AAP inhibitor inactive, CendR NRP1 mod inactive and A3A deaminase inactive.
`COc1cc(CCC(=O)OCC(=O)N(CCC#N)c2ccccc2)cc(OC)c1OC` gave ALR H2O2 inh inactive, CR mimetic SO inactive, A3G deaminase inactive, M18AAP inhibitor inactive, CendR NRP1 mod inactive and A3A deaminase inactive.
Screening Cc1ccc(C)c(N2CCN(C(=O)c3ccc(Cn4c(=O)[nH]c5ccccc5c4=O)cc3)CC2)c1 returned ALR H2O2 inh inactive, CR mimetic SO inactive, A3G deaminase inactive, M18AAP inhibitor inactive, CendR NRP1 mod inactive and A3A deaminase inactive.
`CC(C)CC1NC(=O)N(CC(=O)N2c3ccccc3NC(=O)C2(C)C)C1=O` (stereo not drawn) gave CR mimetic SO inactive, A3G deaminase inactive, M18AAP inhibitor inactive, CendR NRP1 mod inactive and A3A deaminase inactive.
For C#CCn1c(=NC(=O)CSCC(=O)N2CCOCC2)sc2ccccc21 the results were ALR H2O2 inh 96, CR mimetic SO inactive, A3G deaminase inactive, M18AAP inhibitor inactive, CendR NRP1 mod inactive and A3A deaminase inactive.
COc1ccc(C(=O)COC(=O)Cn2cnc3ccccc3c2=O)c(OC)c1 was read as ALR H2O2 inh inactive, CR mimetic SO inactive, A3G deaminase inactive, CendR NRP1 mod inactive and A3A deaminase inactive.
O=C(CNC(=O)c1cccs1)c1ccc([N+](=O)[O-])cc1 was read as ALR H2O2 inh inactive, CR mimetic SO inactive, A3G deaminase inactive, M18AAP inhibitor inactive, CendR NRP1 mod inactive and A3A deaminase inactive.
`O=C(COc1ccccc1F)Nc1cc(S(=O)(=O)Nc2cccc(Cl)c2)ccc1O` gave CR mimetic SO inactive, A3G deaminase inactive, CendR NRP1 mod 25 and A3A deaminase inactive.
Screening C=CCNc1nnc(Cc2ccc(F)cc2)c(=O)[nH]1 returned CR mimetic SO inactive, A3G deaminase inactive, M18AAP inhibitor inactive, CendR NRP1 mod inactive and A3A deaminase inactive.
Screening O=C(c1cnn(C(=O)c2ccccc2)c1)c1ccccc1O returned CR mimetic SO inactive, A3G deaminase inactive, M18AAP inhibitor 31, CendR NRP1 mod inactive and A3A deaminase inactive.
Screening COC(=O)COc1ccc(S(=O)(=O)NC2CCCCCC2)cc1 returned ALR H2O2 inh inactive, CR mimetic SO inactive, A3G deaminase inactive, M18AAP inhibitor inactive, CendR NRP1 mod inactive and A3A deaminase inactive.
For Oc1ccc(-c2cn3ccccc3n2)cc1 the results were ALR H2O2 inh 99, CR mimetic SO inactive, A3G deaminase inactive, M18AAP inhibitor inactive, CendR NRP1 mod inactive and A3A deaminase inactive.
Screening COc1ccc(-c2nc(CSCC(=O)NCCCN3CCCC3=O)c(C)o2)cc1OC returned ALR H2O2 inh 97.5, CR mimetic SO inactive, A3G deaminase inactive, M18AAP inhibitor inactive, CendR NRP1 mod inactive and A3A deaminase inactive.
For COC(=O)[C@]1(Cc2ccccc2)N[C@H](CN(C)C(=O)c2ccc(C)cc2)[C@@H]2C(=O)N(Cc3ccccc3)C(=O)[C@@H]21 the results were CR mimetic SO inactive, A3G deaminase inactive, CendR NRP1 mod inactive and A3A deaminase inactive.
`COc1cccc(CN2CCC(Oc3ccc(C(=O)N4CCCCC4)cc3)CC2)c1O` gave ALR H2O2 inh 84.2, CR mimetic SO inactive, A3G deaminase inactive, M18AAP inhibitor inactive, CendR NRP1 mod inactive and A3A deaminase inactive.
Cc1[nH]c2ccccc2c1N=Nc1c(C)n(C)n(-c2ccccc2)c1=O was read as ALR H2O2 inh 99, CR mimetic SO inactive, A3G deaminase inactive, M18AAP inhibitor inactive, CendR NRP1 mod inactive and A3A deaminase inactive.
COc1cc(SC)ccc1C(=O)N1CCN(Cc2ccccc2)CC1 was read as ALR H2O2 inh inactive, CR mimetic SO inactive, A3G deaminase inactive, M18AAP inhibitor inactive, CendR NRP1 mod inactive and A3A deaminase inactive.
Screening Nc1ccc(N(CCO)CCO)cc1 returned ALR H2O2 inh 97, CR mimetic SO inactive, A3G deaminase inactive, M18AAP inhibitor inactive, CendR NRP1 mod inactive and A3A deaminase inactive.

From PubChem BioAssay
